From ChEMBL document CHEMBL1961873, “Compounds: GSK PKIS; Assays: Nanosyn kinase panel” (2012)

Tests used:
[1] = target: 5'-AMP-activated protein kinase catalytic subunit alpha-2 (Homo sapiens) (UniProt P54646); details: at 1 µM
[2] = target: T1, NUAK family SNF1-like kinase 1 (Homo sapiens) (UniProt O60285); details: at 0.1 µM
T1 sequence (whole entry): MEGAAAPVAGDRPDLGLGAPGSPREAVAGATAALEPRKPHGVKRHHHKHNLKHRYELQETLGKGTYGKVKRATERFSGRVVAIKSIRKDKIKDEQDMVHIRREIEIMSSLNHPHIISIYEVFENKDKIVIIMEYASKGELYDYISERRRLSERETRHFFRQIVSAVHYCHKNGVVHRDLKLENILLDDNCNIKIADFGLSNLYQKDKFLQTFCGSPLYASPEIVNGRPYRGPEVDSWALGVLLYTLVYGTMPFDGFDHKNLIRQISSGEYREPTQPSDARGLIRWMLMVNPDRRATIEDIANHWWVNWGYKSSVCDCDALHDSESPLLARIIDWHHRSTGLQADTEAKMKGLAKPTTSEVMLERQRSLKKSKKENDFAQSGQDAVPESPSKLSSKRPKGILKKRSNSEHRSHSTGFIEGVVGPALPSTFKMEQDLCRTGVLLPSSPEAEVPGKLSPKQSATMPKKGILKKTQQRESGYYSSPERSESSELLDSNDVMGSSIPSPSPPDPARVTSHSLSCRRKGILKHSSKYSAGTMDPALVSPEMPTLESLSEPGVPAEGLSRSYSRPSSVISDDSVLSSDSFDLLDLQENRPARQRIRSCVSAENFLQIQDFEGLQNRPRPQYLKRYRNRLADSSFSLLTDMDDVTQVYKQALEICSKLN

[3] = target: T1, NUAK family SNF1-like kinase 1 (Homo sapiens); details: at 1 µM
[4] = target: T2, Serine/threonine-protein kinase BRSK1 (Homo sapiens) (UniProt Q8TDC3); details: at 0.1 µM
T2 sequence (whole entry): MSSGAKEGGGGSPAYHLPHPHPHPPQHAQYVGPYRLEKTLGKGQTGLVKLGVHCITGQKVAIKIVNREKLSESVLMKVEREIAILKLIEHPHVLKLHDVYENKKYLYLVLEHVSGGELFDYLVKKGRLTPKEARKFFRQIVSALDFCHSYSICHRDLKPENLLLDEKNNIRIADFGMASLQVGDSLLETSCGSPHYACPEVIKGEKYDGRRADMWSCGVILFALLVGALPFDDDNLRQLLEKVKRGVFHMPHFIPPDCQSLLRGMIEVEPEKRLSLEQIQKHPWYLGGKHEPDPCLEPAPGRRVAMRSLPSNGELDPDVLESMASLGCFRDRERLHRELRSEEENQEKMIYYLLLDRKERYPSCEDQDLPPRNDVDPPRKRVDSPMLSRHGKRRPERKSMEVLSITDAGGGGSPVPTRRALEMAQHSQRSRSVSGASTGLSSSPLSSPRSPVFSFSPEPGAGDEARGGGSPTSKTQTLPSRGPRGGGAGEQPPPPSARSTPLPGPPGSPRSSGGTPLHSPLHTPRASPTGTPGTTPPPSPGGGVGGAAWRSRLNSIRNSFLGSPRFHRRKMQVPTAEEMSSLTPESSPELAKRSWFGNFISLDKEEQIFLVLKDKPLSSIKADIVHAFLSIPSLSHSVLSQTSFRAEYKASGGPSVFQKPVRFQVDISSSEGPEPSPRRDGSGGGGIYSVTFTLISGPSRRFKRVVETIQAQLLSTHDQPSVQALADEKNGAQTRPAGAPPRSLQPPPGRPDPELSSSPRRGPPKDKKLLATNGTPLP

[5] = target: T2, Serine/threonine-protein kinase BRSK1 (Homo sapiens); details: at 1 µM
[6] = target: T3, Serine/threonine-protein kinase BRSK2 (Homo sapiens) (UniProt Q8IWQ3); details: at 0.1 µM
T3 sequence (whole entry): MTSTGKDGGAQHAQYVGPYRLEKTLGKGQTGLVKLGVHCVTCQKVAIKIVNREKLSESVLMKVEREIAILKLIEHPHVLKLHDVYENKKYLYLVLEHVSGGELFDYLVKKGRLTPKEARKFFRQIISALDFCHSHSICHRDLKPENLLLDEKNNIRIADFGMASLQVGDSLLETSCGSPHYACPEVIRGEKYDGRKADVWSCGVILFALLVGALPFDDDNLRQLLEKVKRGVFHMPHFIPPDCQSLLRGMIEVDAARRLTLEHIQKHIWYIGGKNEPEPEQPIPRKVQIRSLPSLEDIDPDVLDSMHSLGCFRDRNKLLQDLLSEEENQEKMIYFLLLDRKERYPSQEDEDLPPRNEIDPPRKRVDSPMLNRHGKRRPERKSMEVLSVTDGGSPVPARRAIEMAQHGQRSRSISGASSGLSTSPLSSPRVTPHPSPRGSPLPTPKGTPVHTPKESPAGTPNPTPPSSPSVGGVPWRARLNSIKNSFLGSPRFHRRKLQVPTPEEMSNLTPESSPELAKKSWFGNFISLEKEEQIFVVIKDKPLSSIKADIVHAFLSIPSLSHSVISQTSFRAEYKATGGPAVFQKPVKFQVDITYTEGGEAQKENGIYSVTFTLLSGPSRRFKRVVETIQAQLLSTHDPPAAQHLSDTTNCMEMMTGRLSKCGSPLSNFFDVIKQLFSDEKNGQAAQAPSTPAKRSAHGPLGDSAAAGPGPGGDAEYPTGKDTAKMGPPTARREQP

[7] = target: T3, Serine/threonine-protein kinase BRSK2 (Homo sapiens); details: at 1 µM
[8] = target: Calcium/calmodulin-dependent protein kinase type 1D (Homo sapiens) (UniProt Q8IU85); details: at 0.1 µM
[9] = target: Calcium/calmodulin-dependent protein kinase type 1D (Homo sapiens) (UniProt Q8IU85); details: at 1 µM
[10] = target: Calcium/calmodulin-dependent protein kinase type II subunit alpha (Homo sapiens) (UniProt Q9UQM7); details: at 0.1 µM
[11] = target: Calcium/calmodulin-dependent protein kinase type II subunit alpha (Homo sapiens) (UniProt Q9UQM7); details: at 1 µM
[12] = target: Calcium/calmodulin-dependent protein kinase type II subunit delta (Homo sapiens) (UniProt Q13557); details: at 0.1 µM
[13] = target: Calcium/calmodulin-dependent protein kinase type II subunit delta (Homo sapiens) (UniProt Q13557); details: at 1 µM
[14] = target: T4, Calcium/calmodulin-dependent protein kinase type IV (Homo sapiens) (UniProt Q16566); details: at 0.1 µM
T4 sequence (whole entry): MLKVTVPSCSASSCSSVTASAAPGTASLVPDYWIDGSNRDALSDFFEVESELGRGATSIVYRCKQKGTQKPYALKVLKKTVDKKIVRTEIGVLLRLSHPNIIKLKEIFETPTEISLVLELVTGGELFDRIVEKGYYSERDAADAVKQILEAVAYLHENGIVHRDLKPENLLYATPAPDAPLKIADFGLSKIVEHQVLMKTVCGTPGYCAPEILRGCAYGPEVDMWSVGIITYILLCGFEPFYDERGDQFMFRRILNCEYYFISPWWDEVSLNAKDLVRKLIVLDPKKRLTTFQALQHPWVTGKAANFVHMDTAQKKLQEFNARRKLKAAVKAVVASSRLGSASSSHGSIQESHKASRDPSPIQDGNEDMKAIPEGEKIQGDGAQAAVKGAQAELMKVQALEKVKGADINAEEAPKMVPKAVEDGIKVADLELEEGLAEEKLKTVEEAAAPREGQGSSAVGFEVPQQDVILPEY

[15] = target: T4, Calcium/calmodulin-dependent protein kinase type IV (Homo sapiens); details: at 1 µM
[16] = target: T5, Serine/threonine-protein kinase Chk1 (Homo sapiens) (UniProt O14757); details: at 0.1 µM
T5 sequence (whole entry): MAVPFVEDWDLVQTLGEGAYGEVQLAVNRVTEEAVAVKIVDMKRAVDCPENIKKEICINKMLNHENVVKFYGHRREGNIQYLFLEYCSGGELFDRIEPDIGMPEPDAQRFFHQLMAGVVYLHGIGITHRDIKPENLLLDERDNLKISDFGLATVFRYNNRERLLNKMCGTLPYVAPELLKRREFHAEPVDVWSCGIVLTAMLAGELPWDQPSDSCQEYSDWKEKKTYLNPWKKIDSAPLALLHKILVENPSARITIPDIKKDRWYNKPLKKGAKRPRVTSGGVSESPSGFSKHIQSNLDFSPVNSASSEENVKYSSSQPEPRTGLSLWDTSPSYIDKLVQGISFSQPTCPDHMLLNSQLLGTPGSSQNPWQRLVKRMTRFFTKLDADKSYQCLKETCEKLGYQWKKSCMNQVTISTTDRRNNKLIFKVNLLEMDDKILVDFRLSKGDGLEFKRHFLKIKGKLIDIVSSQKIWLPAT

[17] = target: T5, Serine/threonine-protein kinase Chk1 (Homo sapiens); details: at 1 µM
[18] = target: Serine/threonine-protein kinase Chk2 (Homo sapiens) (UniProt O96017); details: at 0.1 µM
[19] = target: Serine/threonine-protein kinase Chk2 (Homo sapiens) (UniProt O96017); details: at 1 µM
[20] = target: Death-associated protein kinase 1 (Homo sapiens) (UniProt P53355); details: at 0.1 µM;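 also: reported figure is the mean inhibition of DAPK1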
Sequence of Death-associated protein kinase 1 (Homo sapiens) (P53355 whole entry, looked up): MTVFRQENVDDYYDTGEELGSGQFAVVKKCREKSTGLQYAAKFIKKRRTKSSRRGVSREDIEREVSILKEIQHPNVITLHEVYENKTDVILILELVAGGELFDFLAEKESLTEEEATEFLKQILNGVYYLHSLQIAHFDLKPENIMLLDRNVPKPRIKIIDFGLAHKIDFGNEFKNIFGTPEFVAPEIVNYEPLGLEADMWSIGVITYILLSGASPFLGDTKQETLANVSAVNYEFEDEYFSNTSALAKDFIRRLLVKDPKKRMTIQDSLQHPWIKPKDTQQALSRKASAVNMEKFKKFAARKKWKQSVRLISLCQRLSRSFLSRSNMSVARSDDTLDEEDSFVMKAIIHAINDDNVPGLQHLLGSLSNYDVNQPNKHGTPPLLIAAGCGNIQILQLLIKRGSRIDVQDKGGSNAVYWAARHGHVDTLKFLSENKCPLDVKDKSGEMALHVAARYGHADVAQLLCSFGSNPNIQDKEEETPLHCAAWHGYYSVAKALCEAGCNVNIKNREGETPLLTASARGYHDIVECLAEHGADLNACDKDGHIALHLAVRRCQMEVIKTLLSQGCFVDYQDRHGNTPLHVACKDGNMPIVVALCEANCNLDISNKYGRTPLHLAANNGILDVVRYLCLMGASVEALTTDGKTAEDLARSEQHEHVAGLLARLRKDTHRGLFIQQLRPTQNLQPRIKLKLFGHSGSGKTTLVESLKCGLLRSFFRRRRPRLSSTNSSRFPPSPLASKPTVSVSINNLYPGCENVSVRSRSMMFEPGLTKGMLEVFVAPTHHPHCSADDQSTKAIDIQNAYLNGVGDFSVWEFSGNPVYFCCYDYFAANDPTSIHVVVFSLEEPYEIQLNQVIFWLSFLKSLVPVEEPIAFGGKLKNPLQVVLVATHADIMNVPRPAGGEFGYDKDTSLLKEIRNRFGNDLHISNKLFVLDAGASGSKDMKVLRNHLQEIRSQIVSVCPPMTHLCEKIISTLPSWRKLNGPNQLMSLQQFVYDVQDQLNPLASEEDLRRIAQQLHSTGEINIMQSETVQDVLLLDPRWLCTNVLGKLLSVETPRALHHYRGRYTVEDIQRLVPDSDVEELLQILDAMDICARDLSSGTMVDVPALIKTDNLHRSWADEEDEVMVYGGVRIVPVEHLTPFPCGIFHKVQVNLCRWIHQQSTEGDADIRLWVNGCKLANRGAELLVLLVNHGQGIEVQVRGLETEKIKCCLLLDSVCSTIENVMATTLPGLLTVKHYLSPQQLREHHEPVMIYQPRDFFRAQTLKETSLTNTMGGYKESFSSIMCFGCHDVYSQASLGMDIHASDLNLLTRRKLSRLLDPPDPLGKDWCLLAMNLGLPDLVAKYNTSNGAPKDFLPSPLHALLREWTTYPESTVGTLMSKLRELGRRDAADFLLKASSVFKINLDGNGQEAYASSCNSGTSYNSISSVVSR

Sequence of Serine/threonine-protein kinase Chk2 (Homo sapiens) (O96017 whole entry): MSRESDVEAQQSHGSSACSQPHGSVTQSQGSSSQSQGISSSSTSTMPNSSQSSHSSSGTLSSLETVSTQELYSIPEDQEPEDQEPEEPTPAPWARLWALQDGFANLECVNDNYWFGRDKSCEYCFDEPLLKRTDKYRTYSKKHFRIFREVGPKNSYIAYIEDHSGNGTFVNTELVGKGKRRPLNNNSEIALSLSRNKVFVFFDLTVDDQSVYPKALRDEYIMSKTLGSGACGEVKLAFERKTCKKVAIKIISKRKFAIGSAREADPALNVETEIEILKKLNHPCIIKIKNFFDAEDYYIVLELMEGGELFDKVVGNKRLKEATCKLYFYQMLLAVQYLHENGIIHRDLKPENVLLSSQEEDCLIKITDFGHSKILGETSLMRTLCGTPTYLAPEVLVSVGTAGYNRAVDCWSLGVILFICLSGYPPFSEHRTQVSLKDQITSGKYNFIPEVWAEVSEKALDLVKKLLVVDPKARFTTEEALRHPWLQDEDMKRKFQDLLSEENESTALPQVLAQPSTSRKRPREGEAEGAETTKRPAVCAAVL
Sequence of Calcium/calmodulin-dependent protein kinase type II subunit alpha (Homo sapiens) (Q9UQM7 whole entry): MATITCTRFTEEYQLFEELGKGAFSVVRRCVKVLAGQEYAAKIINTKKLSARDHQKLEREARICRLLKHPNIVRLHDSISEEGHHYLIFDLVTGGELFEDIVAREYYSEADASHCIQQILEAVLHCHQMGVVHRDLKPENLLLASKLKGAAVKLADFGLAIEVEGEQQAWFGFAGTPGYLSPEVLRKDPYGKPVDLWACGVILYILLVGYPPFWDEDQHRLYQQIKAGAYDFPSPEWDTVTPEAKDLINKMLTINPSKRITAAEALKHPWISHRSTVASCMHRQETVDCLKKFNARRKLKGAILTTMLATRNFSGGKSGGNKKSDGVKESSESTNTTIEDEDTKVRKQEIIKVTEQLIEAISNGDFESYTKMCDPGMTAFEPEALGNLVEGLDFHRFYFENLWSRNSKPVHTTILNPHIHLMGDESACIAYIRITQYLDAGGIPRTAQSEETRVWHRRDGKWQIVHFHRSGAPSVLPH
Sequence of Calcium/calmodulin-dependent protein kinase type II subunit delta (Homo sapiens) (Q13557 whole entry): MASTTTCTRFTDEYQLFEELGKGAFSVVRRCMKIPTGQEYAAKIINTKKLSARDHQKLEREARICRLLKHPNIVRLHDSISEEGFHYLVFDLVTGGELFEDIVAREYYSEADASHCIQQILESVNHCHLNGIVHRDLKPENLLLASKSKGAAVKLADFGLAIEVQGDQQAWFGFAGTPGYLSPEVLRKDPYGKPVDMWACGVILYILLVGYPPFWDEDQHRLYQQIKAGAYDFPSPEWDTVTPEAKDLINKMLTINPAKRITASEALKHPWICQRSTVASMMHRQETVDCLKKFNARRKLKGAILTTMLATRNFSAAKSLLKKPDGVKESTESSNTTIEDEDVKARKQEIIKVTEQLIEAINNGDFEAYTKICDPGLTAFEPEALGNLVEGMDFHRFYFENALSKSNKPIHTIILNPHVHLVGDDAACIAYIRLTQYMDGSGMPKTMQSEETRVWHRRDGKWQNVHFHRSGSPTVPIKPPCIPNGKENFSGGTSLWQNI
Sequence of 5'-AMP-activated protein kinase catalytic subunit alpha-2 (Homo sapiens) (P54646 whole entry, looked up): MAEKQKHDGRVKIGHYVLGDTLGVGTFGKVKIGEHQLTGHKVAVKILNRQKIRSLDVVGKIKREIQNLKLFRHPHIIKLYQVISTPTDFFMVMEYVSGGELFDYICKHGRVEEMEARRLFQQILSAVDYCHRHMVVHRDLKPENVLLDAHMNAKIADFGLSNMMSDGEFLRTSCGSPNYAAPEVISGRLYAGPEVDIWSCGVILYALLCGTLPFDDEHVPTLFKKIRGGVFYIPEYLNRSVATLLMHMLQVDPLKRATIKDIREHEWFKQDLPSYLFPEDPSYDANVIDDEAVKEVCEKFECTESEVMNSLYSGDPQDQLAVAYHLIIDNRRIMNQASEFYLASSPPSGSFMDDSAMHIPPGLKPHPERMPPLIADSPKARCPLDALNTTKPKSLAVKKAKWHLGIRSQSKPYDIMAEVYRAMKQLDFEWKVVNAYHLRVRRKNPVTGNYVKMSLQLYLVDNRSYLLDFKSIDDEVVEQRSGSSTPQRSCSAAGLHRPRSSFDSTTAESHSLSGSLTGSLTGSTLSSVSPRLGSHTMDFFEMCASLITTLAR
Sequence of Calcium/calmodulin-dependent protein kinase type 1D (Homo sapiens) (Q8IU85 whole entry, looked up): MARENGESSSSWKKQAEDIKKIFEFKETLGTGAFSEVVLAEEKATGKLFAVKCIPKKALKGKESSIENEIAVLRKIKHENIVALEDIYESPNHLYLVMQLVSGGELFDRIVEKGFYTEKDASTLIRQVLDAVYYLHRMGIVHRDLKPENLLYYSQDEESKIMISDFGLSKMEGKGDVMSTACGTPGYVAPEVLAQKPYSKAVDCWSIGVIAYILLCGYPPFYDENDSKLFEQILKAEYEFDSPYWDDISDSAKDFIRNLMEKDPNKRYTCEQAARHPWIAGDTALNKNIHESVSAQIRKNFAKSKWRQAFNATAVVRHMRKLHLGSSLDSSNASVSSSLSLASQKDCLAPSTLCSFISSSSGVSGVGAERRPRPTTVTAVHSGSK

Compound | inhibition [1] [%] | inhibition [2] [%] | inhibition [3] [%] | inhibition [4] [%] | inhibition [5] [%] | inhibition [6] [%] | inhibition [7] [%] | inhibition [8] [%] | inhibition [9] [%] | inhibition [10] [%] | inhibition [11] [%] | inhibition [12] [%] | inhibition [13] [%] | inhibition [14] [%] | inhibition [15] [%] | inhibition [16] [%] | inhibition [17] [%] | inhibition [18] [%] | inhibition [19] [%] | inhibition [20] [%]
CN(C)c1cc2c(Nc3ccc4c(cnn4Cc4ccccc4)c3)ncnc2cn1 | 2.49 | 1.17 | 3.46 | 2.42 | 7.54 | 2.27 | 9.3 | -0.24 | 0.88 | 2.88 | 2.41 | 2.28 | 2.7 | 1.84 | 0.37 | 2.49 | 5.16 | 3.91 | 17.9 | 2.91
CCS(=O)(=O)c1ccc(OC)c(Nc2nccc(N(C)c3ccc4c(C)n[nH]c4c3)n2)c1 | 3.91 | -0.8 | -2.26 | 0.17 | 4.69 | 3.82 | 4.12 | 3.64 | 0.51 | 2.57 | -0.61 | 3.29 | 6.46 | -1.76 | -2.8 | 4.57 | 2.19 | 3.81 | 8.77 | 7.35
Oc1cccc(-c2nc(-c3ccccc3)[nH]c2-c2ccncc2)c1 | 4.6 | 0.46 | 2.27 | -0.48 | 1.89 | 1.98 | 4.34 | 0.26 | 1.01 | 3.36 | 3.17 | 3.67 | 3.45 | 2.26 | 0.29 | 7.47 | 6.28 | 0.91 | 1.68 | 5.76
COc1cc2ncnc(Nc3ccc(C)c(O)c3)c2cc1OC | 5.2 | 7.16 | 1.93 | 1.23 | 3.78 | 3.07 | 6.2 | -0.09 | 0.02 | 2.98 | 2.74 | 2.6 | 3.68 | -1.73 | -3.77 | 4.63 | 4 | 5.03 | 25.5 | 6.4
CS(=O)(=O)CCNCc1nc(-c2ccc3ncnc(Nc4ccc(OCc5cccc(C(F)(F)F)c5)cc4)c3c2)cs1 | 2.15 | 0.06 | 2.2 | 2.31 | -0.57 | 0.24 | 1.3 | -0.5 | 2.37 | 1.59 | 2.45 | 2.93 | 3.53 | 0.68 | 1.44 | 1.74 | 5.07 | 1.74 | 5.27 | 3.32
C[C@@H](Oc1cc(-n2cnc3ccc(OC[C@@H](O)CO)cc32)sc1C(N)=O)c1ccccc1Cl | 2.08 | 6.98 | 39.1 | 15.7 | 55.8 | 24.2 | 68.3 | -0.01 | 0.92 | -2.71 | 2.24 | -0.89 | 7.31 | 1.25 | 1.44 | 0.04 | -1.83 | -1.68 | -1.71 | -1.62
COc1cc2ncnc(Nc3ccc4c(cnn4Cc4ccccc4)c3)c2cc1OC | 3.91 | -0.12 | 2.05 | 1.23 | 1.11 | 0.79 | 4.84 | 0.22 | 1.49 | 0.08 | 0.24 | 1.57 | 4.24 | -0.17 | 0.05 | 8.66 | 14.1 | 10.7 | 35.9 | 9.32
COc1cc(/C=N/Nc2ncnc3c2cnn3C(C)C)ccc1O | 4.32 | 7.43 | 22.3 | 1.45 | 7.43 | 1.52 | 12.1 | 1.23 | 0.59 | -0.2 | 0.99 | 0.75 | 3.93 | 0.62 | -1.97 | 3.18 | 4.84 | 0.04 | 1.88 | 1.63
NS(=O)(=O)c1ccc(NC=C2C(=O)Nc3ccc4ncsc4c32)cc1 | 53.4 | 69.9 | 69.8 | 34.1 | 60.3 | 45.2 | 63.6 | 2.99 | 8.72 | 4.91 | 13.7 | 7.83 | 30.6 | 0.83 | 6.33 | 14.5 | 48 | 7.15 | 33.2 | 4.96
CN(C)C(=O)O[C@@H]1CN[C@@H](C#Cc2cc3ncnc(Nc4ccc(OCc5cccc(F)c5)c(Cl)c4)c3s2)C1 | 3.03 | -0.32 | 0.15 | 1.77 | 1.18 | 1.4 | 1.44 | 1.61 | 1.9 | 1.78 | 1.65 | 1.47 | 2.72 | 0.93 | 0.99 | -0.23 | 0.16 | 0.47 | 1.66 | 0.93
Cc1cc(Cl)cc2c1NC(=O)C2=NNc1ccc(S(N)(=O)=O)cc1 | 1.04 | 0.35 | 8.3 | -1.42 | 3.61 | 1.16 | 3.77 | 0.2 | -0.6 | 4.14 | 0.96 | 2.57 | -0.12 | -0.56 | -3.46 | 2.43 | 2.86 | 1.38 | 2.55 | 2.88
NS(=O)(=O)c1cccc(-c2cc3ccncc3cc2OCc2ccccc2)c1 | 7.06 | 8.52 | 11.3 | 3.31 | 3.45 | 2.26 | 3.2 | 0.47 | 0.96 | 4.23 | 4.81 | 4.83 | 5.07 | 0.13 | -0.46 | 5.29 | 6.26 | 3.17 | 5.38 | 6.37
Cc1cc(-c2ccccn2)cc(C)c1/C=C/c1cncc(-c2nn[nH]n2)c1 | 3.78 | 2.95 | 6.85 | 2.2 | -0.86 | 1.67 | 3.37 | 0.06 | 0.67 | 2.42 | 1.59 | 2.75 | 5 | -1.17 | -1.4 | 4.62 | 4.81 | 2.62 | 4.43 | 6.16
